Our source for the Potency and PLD induction values is PubChem BioAssay (Tox21).

Structures are written as SMILES. Several values for one entry are separate records, joined by “and”; a condition that tells them apart may be missing. Identical values can stand only once. A number with no mark means an inactive call. Records with an inconclusive call do not appear. Activity calls are given as the source filed them. Unless noted, the call rests on the fitted dose curve; in most records, active means well fitted curve in the direction sought with a large enough effect in the repeat runs; inconclusive means weak or mixed curves; inactive means no such curve, though single readings can be large; an effect the other way counts as inactive or inconclusive.

A short description of experiment [1]: A CellTox Green Cytotoxicity Assay to monitor cytotoxicity in HepG2 cells - 8 hour (AID 1224890). Further: nearly all actives have a fitted effect of over 45% in size. The gist of the method: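 Fluorescent DNA-binding dye, 600 HepG2 cells/well, 5 h preincubation then compound in DMSO; same plates read at 0–40 h, 37 C.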
A short description of experiment [2]: qHTS assay to identify small molecule antagonists of the estrogen receptor alpha (ER-alpha) signaling pathway using the BG1 cell line in the presence of 0.1 nM 17-beta-estradiol - cell viability counter screen (AID 1259241). Further: nearly all actives have a fitted effect of over 40% in size. Further: potency means the concentration at half of the fitted maximal effect. The gist of the method: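 VM7Luc4E2 cells (endogenous ER-alpha, 4×ERE-luciferase), hormone-starved 5 days in charcoal-stripped FBS, were treated with compounds plus 0.1 nM 17beta-estradiol for 22 hr at 37C; viability read in same wells as CellTiter-Fluor live-cell protease fluorescence.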
Background: qHTS replaces the single test concentration by a dilution series.

A short description of experiment [3]: qHTS assay to identify small molecule antagonists of the androgen receptor (AR) signaling pathway using the MDA cell line in the presence of 0.5 nM R1881 - cell viability counter screen (AID 1259242). Further: nearly all actives have a fitted effect of over 45% in size. Further: potency means the concentration at half of the fitted maximal effect. The gist of the method:
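Human breast carcinoma MDA-kb2 cells, cultured without CO2, receive compounds alongside 0.5 nM (final) R1881 agonist. After 16 hr at 37C, viability is taken as live-cell protease signal.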

The nature of experiment [4]: qHTS assay to identify small molecule HDAC inhibitors (AID 1259364). Further: potency means the concentration at half of the fitted maximal effect.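 Further: wild-type HCT-116 cells with endogenous class I/II HDAC activity; nearly all actives have a fitted effect of over 45% in size.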 The gist of the method:
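After a 2 hr compound incubation (37C, 5% CO2), HCT-116 cells seeded at 1,500/well the day before received HDAC-Glo reagent; signal read as luminescence after 30 min at room temperature.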

Experiment [5] in a line: qHTS assay to identify small molecule HDAC inhibitors - cell viability counter screen (AID 1259365). Further: series mostly up to about 92 µM; nearly all actives have a fitted effect of over 50% in size. The gist of the method:
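Wild-type HCT-116 cells were seeded at 1,500 per well, incubated overnight at 37 C, then exposed to compounds in DMSO for 2hr. Viability was read by CellTiter-Glo luminescence after 30min at room temperature.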

Experiment [6] can be described thus: qHTS assay to identify small molecule agonists of the sonic hedgehog signaling (Shh) pathway - cell viability counter screen (AID 1259366). Further: nearly all actives have a fitted effect of over 50% in size. Further: potency means the concentration at half of the fitted maximal effect. The gist of the method:
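NIH/3T3-derived 3T3 Gli1-Luc cells (stable Gli1-responsive firefly luciferase reporter) were seeded, rested 4 hr at 37 C/5% CO2, then exposed to compounds in DMSO for 24 hr; viability was read by CellTiter-Fluor fluorescence in the same wells.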

Experiment [7] can be described thus: qHTS assay to identify small molecule antagonists of the sonic hedgehog signaling (Shh) pathway - cell viability counter screen (AID 1259367). Further: nearly all actives have a fitted effect of over 55% in size. Further: potency means the concentration at half of the fitted maximal effect. The gist of the method:
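Conditioned medium drove Shh signaling in 3T3 Gli1-Luc cells exposed to compounds at 37C and 5% CO2. Viability was determined from CellTiter-Fluor fluorescence, with reagent incubated 1 hr after 23 hr of treatment.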

Experiment [8] is described as follows: qHTS assay to identify small molecule phospholipidosis (PLD) inducers (AID 1259344; active means well fitted curve in the direction sought with a large enough effect; an effect the other way counts as inactive or inconclusive). The procedure, abridged:
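After 4 h attachment on collagen I, HepG2 cells were dosed with compound alongside LipidTOX Red, kept 24 h at 37 C, fixed, and imaged for lamellar phospholipid pits.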
On the % scale 0 is the no-effect control and ±100 the full control effect.

Regarding `Cc1ccco1`, the Potency result in experiment [1], in experiment [2], in experiment [3], in experiment [4], in experiment [5] and in experiment [6] was “inactive” each time. In experiment [7], the Potency result was “inactive”.
On to `NNC(=O)CP(=O)(c1ccccc1)c1ccccc1`, for which the Potency entry in experiment [1], in experiment [2], in experiment [3], in experiment [8], in experiment [4] and in experiment [5] was “inactive” each time. Besides, the Potency entry in experiment [6] and in experiment [7] was “inactive” each time.
As to `CCCCCCCCN`, the Potency result in experiment [1], in experiment [2], in experiment [3], in experiment [4], in experiment [5] and in experiment [6] was “inactive” throughout. Also, the Potency entry in experiment [7] was “inactive”.
Take `CC[N+](CC)(CCNC(=O)C(=O)NCC[N+](CC)(CC)Cc1ccccc1Cl)Cc1ccccc1Cl`: the Potency entry in experiment [1], in experiment [2], in experiment [3], in experiment [8], in experiment [4] and in experiment [5] was “inactive” each time. Further, the Potency result in experiment [6] and in experiment [7] was “inactive” in each case.
For `COc1cc(N)c(Cl)cc1C(=O)NC1CCN(CCCOc2ccc(F)cc2)CC1OC` (configuration not stated), the Potency entry in experiment [1], in experiment [2], in experiment [3], in experiment [8], in experiment [5] and in experiment [7] was “inactive” in each case.
For the compound `C[C@]1(Cn2ccnn2)[C@H](C(=O)O)N2C(=O)C[C@H]2S1(=O)=O`, the Potency result in experiment [1], in experiment [2], in experiment [3], in experiment [8], in experiment [4] and in experiment [5] was “inactive” throughout. Besides, the Potency result in experiment [6] and in experiment [7] was “inactive” each time.
Turning to `CC(=O)c1ccc([N+](=O)[O-])cc1`, the Potency entry in experiment [1], in experiment [2], in experiment [3], in experiment [4], in experiment [5] and in experiment [6] was “inactive” each time. Further, the Potency result in experiment [7] is “inactive”.
`O=C(CCCN1CC=C(n2c(=O)[nH]c3ccccc32)CC1)c1ccc(F)cc1`: the Potency entry in experiment [1], in experiment [2], in experiment [3], in experiment [8], in experiment [5] and in experiment [6] was “inactive” in each case. The Potency entry in experiment [7] was “inactive”.
As to `CC1(C)[C@H](C(=O)O)N2C(=O)C[C@H]2S1(=O)=O`, the Potency entry in experiment [1], in experiment [2], in experiment [3], in experiment [4], in experiment [5] and in experiment [6] was “inactive” each time. In experiment [7], the Potency result was “inactive”. In addition, the PLD induction in experiment [8] was 7.08% [at 7.66 µM].
Turning to `CCC(OCCCOC)OC(C)=O` (configuration not stated), the Potency entry in experiment [1], in experiment [2], in experiment [3], in experiment [4], in experiment [5] and in experiment [6] was “inactive” in each case. Moreover, the Potency entry in experiment [7] was “inactive”.
As to `C[C@@]12CCC[C@H]1[C@@H]1CC[C@H]3C[C@@H](O)CC[C@]3(C)[C@H]1CC2`, the Potency entry in experiment [1], in experiment [2], in experiment [3], in experiment [4], in experiment [5] and in experiment [6] was “inactive” each time. In experiment [7], the Potency result is “inactive”. Further, the PLD induction in experiment [8] was 17.2% [at 7.66 µM].
Consider `O[C@@H]1CO[C@H]2[C@@H]1OC[C@@H]2O`, for which the Potency result in experiment [1], in experiment [2], in experiment [3], in experiment [8], in experiment [4] and in experiment [6] was “inactive” each time. Also, the Potency entry in experiment [7] is “inactive”.
For the compound `CN1CC(=O)N2[C@H](c3ccc4c(c3)OCO4)c3[nH]c4ccccc4c3C[C@@H]2C1=O`, the Potency result in experiment [1], in experiment [2], in experiment [3], in experiment [8], in experiment [4] and in experiment [5] was “inactive” throughout. The Potency entry in experiment [6] and in experiment [7] was “inactive” in each case.
In the case of `O=C1NCCN1CCO`, the Potency result in experiment [1], in experiment [2], in experiment [3], in experiment [4], in experiment [5] and in experiment [6] was “inactive” in each case. For the same compound, in experiment [7], the Potency result was “inactive”.
Take `N#[N+]c1ccc2c(S(=O)(=O)[O-])cccc2c1O`: the Potency entry in experiment [1], in experiment [2], in experiment [3], in experiment [5] and in experiment [7] was “inactive” throughout.
Consider `CCCCCCCCOc1ccc(C(=O)O)cc1`, for which the Potency result in experiment [1], in experiment [2], in experiment [3], in experiment [5], in experiment [6] and in experiment [7] was “inactive” each time.
For `CC(=O)Oc1ccc([N+](=O)[O-])cc1CCl`, the Potency result in experiment [1] and in experiment [4] was “inactive” throughout. Moreover, the Potency is 54.5 µM (active) in experiment [2], 30.6 µM (active) in experiment [3], 27.3 µM (active) in experiment [6] and 27.3 µM (active) in experiment [7].
Turning to `C=CC(=O)[O-].C=CC(=O)[O-].[Zn+2]`, the Potency entry in experiment [1], in experiment [2], in experiment [3] and in experiment [4] was “inactive” in each case. Also, the Potency in experiment [6] was 53.2 µM (active).
For the compound `O=c1c(O)c(-c2ccc(O)cc2)oc2cc(O)cc(O)c12`, the Potency entry in experiment [1], in experiment [2], in experiment [3] and in experiment [6] was “inactive” throughout. The Potency in experiment [4] was 21.6 µM (active) and 16.4 µM (active); in experiment [7] it was 48.4 µM (active).
On to `CC(C)(O)c1ccc(CNC(=O)c2cccnc2Oc2ccc3nonc3c2)cc1`, for which the Potency result in experiment [1], in experiment [2], in experiment [3], in experiment [5] and in experiment [7] was “inactive” each time.
As for `CN1CCCN=C1COC(=O)C(O)(c1ccccc1)C1CCCCC1` (configuration not stated), the Potency result in experiment [1], in experiment [2], in experiment [3], in experiment [4], in experiment [5] and in experiment [6] was “inactive” each time. In addition, the Potency result in experiment [7] is “inactive”.
Turning to `CC1CC(C)C(=O)C1=O` (configuration not stated), the Potency result in experiment [1], in experiment [2], in experiment [3], in experiment [4], in experiment [5] and in experiment [6] was “inactive” in each case. In addition, in experiment [7], the Potency result was “inactive”.
Regarding `CC(C)C=O`, the Potency result in experiment [1], in experiment [2], in experiment [3], in experiment [4], in experiment [5] and in experiment [6] was “inactive” in each case. For the same compound, the Potency result in experiment [7] is “inactive”.
For the compound `CNC(=O)c1cnn(-c2nc(N)c3ncn([C@@H]4O[C@H](CO)[C@@H](O)[C@H]4O)c3n2)c1`, the Potency entry in experiment [1], in experiment [2], in experiment [3], in experiment [4], in experiment [5] and in experiment [6] was “inactive” in each case. The Potency entry in experiment [7] was “inactive”.
Consider `FC(F)(F)c1ccccc1Cl`, for which the Potency entry in experiment [1], in experiment [2], in experiment [3], in experiment [4], in experiment [5] and in experiment [6] was “inactive” in each case. For the same compound, the Potency entry in experiment [7] is “inactive”.
As to `CC(CCC(=O)O)C(=O)O` (configuration not stated), the Potency result in experiment [1], in experiment [2], in experiment [3], in experiment [5], in experiment [6] and in experiment [7] was “inactive” each time.
